High-throughput results from PubChem BioAssay.
KCNQ2 pot: KCNQ2 (rat) channel potentiation; CHO-K1 KCNQ2, FluxOR thallium flux fluorescence; stronger effect = higher value; B-score at 10 µM; actives 0.54% (n = 310,000); AID 2239;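 active = fluorescence ratio B-score at least 3 SD of library B-scores, with initial fluorescence B-score within 3 of them, cut at about 5.3 in these data; same plate scores as AID 2156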;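 also: B-score of peak minus minimum over baseline fluorescence ratio after K+ and Tl+ stimulus; positive B-score means potentiation of KCNQ2 with more thallium influx and brighter signal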
KCNQ2 block: blocks the rat KCNQ2 potassium channel | CHO-K1 KCNQ2, FluxOR thallium flux, 20 min; stronger effect = lower value | actives 1.1% (n = 310,000) | B-score at 10 µM;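 active = fluorescence ratio B-score at most minus 3 library SDs, with starting brightness B-score within 2 library SDs, cut at about -5.5 in these data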
KCNQ2 block conf: confirmation of rat KCNQ2 potassium channel inhibitors; shares compounds with KCNQ2 block; KCNQ2-expressing cells, thallium flux, inhibition; stronger effect = lower value; activity change, negative = inhibition, % at 10 µM; actives 57% (n = 1,000);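 also: 0% = vehicle wells and values are ratio percent relative to vehicle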
KCNQ1 spec: KCNQ2 inhibitor that also affects human KCNQ1 channel; shares compounds with KCNQ2 block; KCNQ1-expressing cells, FluxOR thallium flux fluorescence; stronger effect = lower value; activity change, negative = inhibition, % at 10 µM; actives 15% (n = 1,000);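 active = activity change at least 3 SD of negative controls below their mean in both duplicate wells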;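 also: CHO cells stably transfected with KCNQ1 and depolarized by potassium stimulus; peak minus minimum fluorescence over baseline after thallium addition; 0% = vehicle negative control and -100% = blank without thallium stimulus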
Target sequence (P51787 whole entry, looked up): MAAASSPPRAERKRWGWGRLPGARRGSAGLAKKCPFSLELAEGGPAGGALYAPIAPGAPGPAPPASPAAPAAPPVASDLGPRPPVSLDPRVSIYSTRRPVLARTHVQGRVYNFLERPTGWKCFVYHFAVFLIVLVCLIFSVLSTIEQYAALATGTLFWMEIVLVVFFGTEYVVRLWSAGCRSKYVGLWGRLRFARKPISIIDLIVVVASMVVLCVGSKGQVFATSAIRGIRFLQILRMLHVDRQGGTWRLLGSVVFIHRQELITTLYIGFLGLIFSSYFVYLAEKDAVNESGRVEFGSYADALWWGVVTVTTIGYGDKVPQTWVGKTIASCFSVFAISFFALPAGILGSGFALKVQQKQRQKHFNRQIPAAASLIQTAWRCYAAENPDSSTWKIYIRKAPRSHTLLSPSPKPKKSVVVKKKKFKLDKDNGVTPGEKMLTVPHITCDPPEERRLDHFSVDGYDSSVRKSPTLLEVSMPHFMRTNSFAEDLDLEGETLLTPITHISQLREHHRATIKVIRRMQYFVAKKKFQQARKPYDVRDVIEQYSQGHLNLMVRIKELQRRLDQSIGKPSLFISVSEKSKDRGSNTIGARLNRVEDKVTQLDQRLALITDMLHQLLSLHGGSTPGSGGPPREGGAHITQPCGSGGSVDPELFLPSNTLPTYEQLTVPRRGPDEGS
CHO parental ctr: counter-screen for KCNQ2 inhibitors: effect in parental CHO cells; thallium flux counter-screen; stronger effect = lower value; shares compounds with KCNQ2 block; activity change, % at 10 µM; actives 14% (n = 1,000);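 also: 0% = vehicle negative controls with stimulus buffer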
KCNQ2 inh confirm: blocks rat KCNQ2 current in automated patch clamp; shares compounds with KCNQ2 block; KCNQ2-expressing cells; calls only at 10 µM; actives 49% (n = 550); AID 588531
An asterisk follows results filed as active; i = inactive; / = no result shown; + = active, no number. The list is not random: actives were taken first. Their share in the collection is about 1.6%. Unless noted, no rule for the calls is given here.

SMILES	KCNQ2 pot	KCNQ2 block	KCNQ2 block conf	KCNQ1 spec	CHO parental ctr	others
CSCCC(NC(=O)COc1ccccc1)C(=O)N1CCCC(C(F)(F)F)C1 (stereo not drawn)	-6.98	-6.98*	i	i	i
Cc1cccc(-c2cc(C(=O)N3CCCc4ccccc43)c3ccccc3n2)c1	-6.83	-6.83*	-40.5%*	-42.0%*	-34.0%*	KCNQ2 inh confirm=i
O=C(CCc1nnc2ccc(NCc3ccccc3)nn12)NC1CCCCC1	0.85	i	/	/	/
c1ccc(-c2n[nH]c(-c3ccccc3)c2-c2nc3ccccc3[nH]2)cc1	-9.16	-9.16*	-36.0%*	i	i	KCNQ2 inh confirm=+
Cc1oc(CC(C)C)cc1C(=O)Nc1cccc2ccccc12	-7.74	-7.74*	i	i	i
O=C(CSc1nnc(Cc2cccs2)n1Cc1ccco1)Nc1ccc(Cl)cc1Cl	-6.86	-6.86*	i	i	i
O=C(NCc1ccco1)/C(=C/c1ccc(F)cc1)NC(=O)c1ccccc1	/	i	/	/	/
Cn1c(=O)oc2cc(S(=O)(=O)CCC(=O)Nc3ccccc3)ccc21	/	i	/	/	/
CC1CN(S(=O)(=O)c2cccc(C(=O)OC(C)C(=O)NC3CCCCC3C)c2)CC(C)O1 (stereo not drawn)	/	i	/	/	/
OCC[C@@H]1C[C@H](O)[C@@H](O)[C@]2(Cc3ccccc3O2)O1	/	i	/	/	/
CCn1ncc([N+](=O)[O-])c1C(=O)Nc1c(C)nn(Cc2ccc(F)cc2)c1C	/	i	/	/	/
CCOC(=O)C1=C(c2ccccc2)NC(SCC(=O)Nc2cccc(C)c2)=C(C#N)C1c1ccco1 (stereo not drawn)	0.16	i	/	/	/
Clc1ccc(/C(Cc2nc3ccccc3[nH]2)=N\Nc2ccccc2)cc1	-6.6	-6.6*	-38.0%*	i	i	KCNQ2 inh confirm=i
CCOC(=O)N1CCN(C(=O)c2c(Cl)cnn2C)CC1	0.03	i	/	/	/
Cc1[nH]c2ccc(C(=O)N3CCCC3)cc2c1C	0.04	i	/	/	/
Cc1ccsc1/C=C1/SC(N2CCOCC2)=NC1=O	0.11	i	/	/	/
CCC(=O)NC(C)C(c1cccs1)N1CCN(c2ccccc2)CC1 (stereo not drawn)	0.03	i	/	/	/
Cc1cc(Oc2ccc(N)cn2)cc(C)c1Cl	0.02	i	/	/	/
O=C(CSC1=NCCS1)NC(c1ccccc1)c1ccccc1	-8.25	-8.25*	-42.0%*	-34.5%*	-32.0%*	KCNQ2 inh confirm=+
Cc1cc2oc(C(=O)N(Cc3ccc(N(C)C)cc3)CC3CCCO3)c(C)c2cc1C (stereo not drawn)	-8.61	-8.61*	-37.0%*	-35.5%*	-33.5%*	KCNQ2 inh confirm=+
COc1ccc(-c2nnc(Nc3nc4c(OC)cccc4s3)o2)c(OC)c1	0.68	i	/	/	/
COC(=O)c1cccc(Nc2c3c(nc4ccccc24)CCC3)c1	-6.63	-6.63*	-25.5%*	i	i	KCNQ2 inh confirm=+
CCn1cc(CCCC(=O)NCc2ccccc2OC)c2ccccc21	/	i	/	/	/
Cc1ccc(C(=O)N[C@H](C(=O)N2CCN(c3ccccc3F)CC2)C(C)C)cc1	/	i	/	/	/
COc1cc(C(=O)COC(=O)C2CCN(c3ccc(C(F)(F)F)cn3)CC2)ccc1OC(F)F	-9.92	-9.92*	i	i	i
SMILES	KCNQ2 pot	KCNQ2 block	KCNQ2 block conf	KCNQ1 spec	CHO parental ctr	others
N#CCc1nc(-c2cc3ccccc3oc2=O)cs1	0.89	i	/	/	/
OC(COC(c1ccc(Cl)cc1)c1ccc(Cl)cc1)CN1CCc2ccccc2C1 (stereo not drawn)	/	i	/	/	/
CCN(CC)c1ccc(NC(=O)c2ccco2)c(C)c1	2.94	i	/	/	/
CCc1ccc(-c2nc(CSCC(=O)N3CCN(c4ccccn4)CC3)c(C)o2)cc1	-10.1	-10.1*	-37.5%*	-40.0%*	-32.5%*	KCNQ2 inh confirm=i
Cc1ccn2c(/C=N/OCc3cccc(F)c3)c(-c3ccc(Cl)cc3)nc2c1	-7.84	-7.84*	-18.5%*	i	i	KCNQ2 inh confirm=i
COc1ccc(/C=N/Nc2cc(C)nc3ccc(OC)cc23)c(OC)c1	-8.96	-8.96*	-41.0%*	-32.0%*	-24.0%*	KCNQ2 inh confirm=i
Cc1ccc(N(CC(=O)N(C)Cc2ccccc2)S(C)(=O)=O)cc1C	0.05	i	/	/	/
CSc1ccc(S(=O)(=O)NCc2ccccc2)cc1	/	i	/	/	/
Cc1onc(-c2ccccc2Cl)c1C(=O)NCCn1c(C)cc2ccccc21	-11.9	-11.9*	-35.5%*	i	i	KCNQ2 inh confirm=+
CCC(c1nnc(SCC(=O)Nc2cc(S(C)(=O)=O)ccc2Cl)n1Cc1ccccc1)N(C)C (stereo not drawn)	0.96	i	/	/	/
CCc1cc2ccccc2nc1SCC(=O)Nc1cc(OC)c(OC)cc1C(=O)O	0.7	i	/	/	/
O=C(Nc1ccc(S(=O)(=O)Nc2ncccn2)cc1)c1ccccc1NS(=O)(=O)c1ccc(Cl)cc1	1.71	i	/	/	/
Cc1ccc(N=C2CCCN2Cc2ccccc2)c(C#N)c1	-8.98	-8.98*	-47.0%*	-43.0%*	-33.5%*	KCNQ2 inh confirm=+
Cc1nn(-c2ccccc2)c(/N=C/c2ccccc2O)c1-c1ccccc1	-10.8	-10.8*	-43.0%*	-50.5%*	-43.0%*	KCNQ2 inh confirm=i
Cc1cc(C(=O)N2CCC(Cc3ccccc3)CC2)c(C)o1	/	i	/	/	/
CCOC(=O)C(C)Sc1nc(-c2ccco2)cc(C(F)(F)F)c1C#N (stereo not drawn)	-8.76	-8.76*	-37.0%*	-39.0%*	-37.0%*	KCNQ2 inh confirm=i
O=C(CCNc1cccc(F)c1)c1cccc([N+](=O)[O-])c1	-6.71	-6.71*	i	i	i
CC12CN(NC(=O)c3ccccc3F)C3(C#N)CC1CCC23C (stereo not drawn)	0.2	i	/	/	/
Cc1cccc(OC(C)C(=O)N2CCCN(C)CC2)c1C (stereo not drawn)	/	i	/	/	/
C=C(C)c1ccc(C(C)(C)NC(=O)N(Cc2ccccc2)Cc2ccco2)cc1	-6.92	-6.92*	-16.5%*	i	i	KCNQ2 inh confirm=i
C=CCn1c(=O)c(C(=O)Nc2ccc(C)cn2)c(O)c2ccccc21	/	i	/	/	/
C=CCNC(=O)Cn1nnc(-c2ccc(-c3ccc(OC)cc3)cc2)n1	/	i	/	/	/
Cc1ccc(S(=O)(=O)n2nc(-c3ccc(Cl)cc3)nc2NCc2ccco2)cc1	-9.31	-9.31*	i	i	i
COc1ccc(CCN2C(=O)C3C(C2=O)C2C=CC3C23CC3)cc1OC (stereo not drawn)	/	i	/	/	/
Cc1cc(NS(=O)(=O)c2ccc(NC(=O)/C=C/c3cccc(Cl)c3)cc2)no1	0.51	i	/	/	/
SMILES	KCNQ2 pot	KCNQ2 block	KCNQ2 block conf	KCNQ1 spec	CHO parental ctr	others
Cc1ccc(-c2nc(CNC(=O)c3cc(C)on3)cs2)cc1	0.86	i	/	/	/
COc1ccc(CCC(C)NCc2ccccc2OC)cc1 (stereo not drawn)	1.04	i	/	/	/
NC(=O)NC(CC(=O)N1CCc2ccccc2C1)c1ccc(Cl)cc1 (stereo not drawn)	0.77	i	/	/	/
O=C(c1ccncc1)N1CCN(S(=O)(=O)c2cccc(Cl)c2)CC1	/	i	/	/	/
O=C(Nc1ccccc1N1CCOCC1)c1cc(-c2ccco2)nc2ccccc12	-7.02	-7.02*	-54.0%*	-54.5%*	-50.0%*	KCNQ2 inh confirm=+
C=CCn1c(/N=C/c2ccc(N(C)C)cc2)nc2ccccc21	-7.27	-7.27*	i	i	i
